Consider 97 compounds from PubChem BioAssay AID1578 (Sanford-Burnham Center for Chemical Genomics, 2009).

Broadly, the inhibition is the relative decrease from the control value, in per cent.

Screen size: about 290,000 compounds; about 3,000 (1%) were called active. Many of the other results were omitted from the sample, so actives are more common in it than they were. A number with no mark means an inactive call. Cut-off read from the data, not from the text of the source: active = inhibition mostly above about 36% (no sharp cut-off); inactive = mostly below about 34%.

A short description of this assay: inhibition of NOD1-driven NF-kB reporter – cell-based, luminescence, uHTS, primary screen (AID 1578).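 Note: HEK-293T reporter cells stimulated with the NOD1 agonist gamma-tri-DAP.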 As to conditions: NOD1-driven NF-kB luciferase reporter cells, at 4 µM, stronger effect = higher value.
With `COc1ccc(NC(=S)N2CCN(c3ccccn3)CC2)cc1`, the inhibition was -4.7%.

For the compound `CCN1C(=O)c2cccc3c(S(=O)(=O)NCc4ccco4)ccc1c23`, the inhibition was -23%.

With `COc1ccc(S(=O)(=O)N2CCc3ccccc32)cc1C(=O)OCC(=O)c1c(N)n(C)c(=O)n(C)c1=O`, the inhibition was -11.1%.

As to `COc1ccccc1CN1CC(C(=O)N(C)CCCn2nc(C)cc2C)CCC1=O` (configuration not stated), the inhibition was -33.8%.

As to `CCc1ccc(N/C(SCc2cccc(F)c2)=C(/C#N)C(=O)NCc2ccco2)cc1`, the inhibition was 3.2%.

`CN(c1ccc(C(=O)NCCC2=CCCCC2)cc1)S(C)(=O)=O`: the inhibition was 68.1% (active).

For the compound `CC(C)C(NS(=O)(=O)c1ccccc1)C(=O)OCc1cc([N+](=O)[O-])cc2c1OCOC2` (configuration not stated), the inhibition was -12.4%.

Turning to `O=[N+]([O-])c1cc(Cc2ccccc2)cc(C=Nc2ccc(N3CCOCC3)cc2)c1O`, the inhibition was 34%.

For the compound `CCOc1ccc2nc(SCC(=O)c3ccccc3)sc2c1`, the inhibition was -38.9%.

For the compound `O=c1ccnc(SCCC(F)=C(F)F)[nH]1`, the inhibition was -43.9%.

On to `CC(C)c1ccccc1NC(=O)COC(=O)c1c2c(nc3ccccc13)CCN(Cc1ccccc1)C2`, for which the inhibition was 29.8%.

In the case of `Cc1nn(-c2ncc(C(F)(F)F)cc2Cl)c(=O)n1-c1c(F)cccc1F`, the inhibition was -38.4%.

For `CCN(C(=O)COc1ccccc1)c1nnc(-c2cccnc2)s1`, the inhibition was -10.9%.

With `CCOC(=O)CCCCCN(Cc1ccccc1)S(=O)(=O)c1ccc([N+](=O)[O-])cc1`, the inhibition was -22.1%.

Consider `Cc1ccc(-c2nc3n(n2)Cc2ccccc2-3)cc1`, for which the inhibition was -27.4%.

For `CC(=O)N1[C@H](Cc2ccccc2)C=C[C@]1(C)C(=O)NCc1ccc(C)o1`, the inhibition was 99.7% (active).

Take `CCCNCc1cc(OC)c(OCC(=O)Nc2ccccc2)cc1Br`: the inhibition was -23.4%.

As for `CCCCn1c(Cc2ccccc2)nnc1SCC(=O)Nc1cc(C)on1`, the inhibition was 112% (active).

Regarding `CCCNC(=O)c1ccc(N2CCC3(CC2)CC(c2ccccc2)=NO3)c(NC(=O)c2cccc(OC)c2)c1`, the inhibition is 77.4% (active).

For `Cc1nc(Nc2nc(CSc3nc4ccccc4[nH]3)cc(=O)[nH]2)nc2ccccc12`, the inhibition is -5.7%.

Take `CC(=O)c1cccc(Nc2ccc(-c3ccccc3F)nn2)c1`: the inhibition is -57.9%.

As for `COc1ccc(-n2c(C)cc(/C=C3/SC(=O)N(CC(=O)N4CCOCC4)C3=O)c2C)cc1`, the inhibition is -15%.

Take `Nc1[nH]nc2nc3ccccc3cc12`: the inhibition was -21.2%.

Turning to `CCOC(=O)/C(=C\c1cccnc1)C(=O)c1cc(C(C)=O)c(Nc2ccccc2)s1`, the inhibition was 102% (active).

In the case of `COc1ccc2c(c1)c1ccc3c(c1n2C)C(=O)C=CC3=O`, the inhibition is 0.4%.

As for `CCCC(=O)NC(=S)Nc1cccc(Cl)c1N1CCCCC1`, the inhibition is -26.4%.

In the case of `O=C(NCc1cccnc1)C1CCCN(S(=O)(=O)c2cccc3nsnc23)C1` (configuration not stated), the inhibition is -7.8%.

Regarding `Cc1cccc(N2CCN(C(=O)CCCn3c(=S)[nH]c4cc5c(cc4c3=O)OCO5)CC2)c1C`, the inhibition is 2.8%.

With `CC(=O)NC(C)c1ccc(Cl)c(Cl)c1` (configuration not stated), the inhibition is -19.4%.

For the compound `CN(C)c1nc2n(c(=O)n1)CCS2`, the inhibition is -11.7%.

Take `CNc1nc2ccccc2n1N`: the inhibition was 47%.

Take `Nc1nnc(SCc2c(F)cccc2Cl)s1`: the inhibition was -8.2%.

On to `COc1ccc(OC)c(S(=O)(=O)N/N=C\c2c[nH]c3ccccc23)c1`, for which the inhibition is 30.3%.

On to `COc1ccccc1COC(=O)Nc1c(C)nn(C)c1Cl`, for which the inhibition is 10.8%.

In the case of `Cc1cc(NC(=O)c2cc3ncc(Br)cn3n2)no1`, the inhibition was -40.8%.

Regarding `CC(C)(C)S(=O)(=O)/C(C#N)=N/Nc1ccc(C#N)cc1`, the inhibition was -38.5%.

Regarding `NC(=O)CSc1nc(-c2ccccc2)nc2ccccc12`, the inhibition is -12.4%.

For `Brc1cccc(-c2nc3cccnc3nc2-c2cccc(Br)c2)c1`, the inhibition was 23.6%.

As for `Cc1ccc(NC(=S)N=Nc2c(O)[nH]c3ccccc23)cc1`, the inhibition was 50.7% (active).

Regarding `COc1ccc(-c2nc3ccccc3n2Cc2ccccc2)cc1`, the inhibition is 14.3%.

Turning to `COc1cccc(CC(NC(C)=O)C(=O)NC2CCN(c3c4c(nc5ncnn35)CCC4)CC2)c1OC` (configuration not stated), the inhibition was -26.4%.

With `O=C(COC(=O)c1cc([N+](=O)[O-])ccc1Cl)NC1CCCC1`, the inhibition was 1.2%.

On to `CC1(C)Cc2ccccc2C2=NNC(=O)C2=N1`, for which the inhibition is 41.8% (active).

For the compound `COc1ccc(C(=O)Nn2c(SCC(=O)NC3CCCC3)nc3ccccc3c2=O)cc1`, the inhibition was 12.9%.

As for `CCN(CC)C1CCN(C(=O)CCn2nnnc2CN2CCOCC2)C1` (configuration not stated), the inhibition was -54.3%.

For the compound `O=[N+]([O-])c1cccc(-c2nnc(C34CC5CC(CC(C5)C3)C4)o2)c1`, the inhibition was 3.3%.

In the case of `CCc1ccn2cc(-c3cc(-c4ccccc4)no3)nc2c1`, the inhibition was 45.6% (active).

`O=S(=O)(Nc1ccc(N=Nc2ccc(O)c3ccccc23)cc1)c1ccccc1`: the inhibition is 13%.

For `CC(NC(=O)CSc1nc2ccc(N)cc2s1)c1ccccc1` (configuration not stated), the inhibition was -0.6%.

Turning to `COc1ccc(/C=C2\CC/C(=C\c3ccc(OC)cc3OC)C2=O)c(OC)c1`, the inhibition was -1.2%.

Turning to `CC(=O)Oc1c(I)cc(I)cc1C(=O)Nc1ccc(Cl)cc1`, the inhibition was 85.8% (active).

For `N#CC1=C(N)Oc2ccc3ccc(O)cc3c2C1c1cccnc1` (configuration not stated), the inhibition was -18.7%.

In the case of `NC(=S)NN=C1c2cc(S(=O)(=O)N3CCOCC3)ccc2-c2ccc(S(=O)(=O)N3CCOCC3)cc21`, the inhibition was -20.4%.

As to `C=CCCC(=O)NC1CC(C)(C)Cc2c1cnn2-c1ccc(OC)cc1` (configuration not stated), the inhibition is -7%.

As for `O=Cc1s/c(=N\S(=O)(=O)c2ccccc2)n(CCCCl)c1Cl`, the inhibition was 17.3%.

For the compound `Oc1ccc(Nc2nc(-c3ccc(O)cc3)cs2)cc1`, the inhibition is -23.2%.

On to `O=C(c1ccc(F)cc1)n1c(NCc2ccccc2)n[nH]c1=S`, for which the inhibition is -17.3%.

For `CCOc1ccc(CN(C)c2nc(-c3cccnc3)nc3ccccc23)cc1OC`, the inhibition was 55.2% (active).

On to `Cc1cc(-c2onc3ccc(Cl)cc23)ccc1O`, for which the inhibition was 52.9% (active).

`CCN(CCn1cccn1)Cc1cn[nH]c1-c1cccc2ccccc12`: the inhibition was -11.1%.

Take `CC(C)CCN1CCN(Cc2cccc3nonc23)CC1CCO` (configuration not stated): the inhibition is -23.9%.

As for `CC(=O)c1ccc(OCC(=O)NC(=O)NC2CCCCC2)cc1`, the inhibition is 6.2%.

Turning to `CC(C)(Cc1ccc(O)cc1)NC(=O)c1ccccc1`, the inhibition is 43.7%.

On to `CCOP(=O)(OCC)C1NC(=O)N(c2ccccc2)C1=O` (configuration not stated), for which the inhibition was -1.7%.

With `CCSc1nc(N)nc(-c2cccs2)c1C#N`, the inhibition is -29%.

`CC(=O)Nc1ccc(OCc2nnc(-c3ccc(Cl)cc3)o2)cc1`: the inhibition was -27.9%.

Regarding `CCOC(=O)CSc1nc2c(sc(=S)n2Cc2ccco2)c(=O)n1-c1ccc(F)cc1`, the inhibition was 14.1%.

Take `CCc1c(C)c(C#N)c2nc3ccccc3n2c1Cl`: the inhibition is 62.6%.

Turning to `CCOC(=O)C1=C(c2ccccc2)ON(C)C1c1ccccc1` (configuration not stated), the inhibition is -0.8%.

Regarding `Cc1ccc(-c2ccc(S(=O)(=O)NCC3CCCO3)cc2)cc1` (configuration not stated), the inhibition was 47.8%.

Regarding `Cc1ccc(-n2[nH]c(C)c(/C=N/NC(=O)c3ccc([N+](=O)[O-])cc3)c2=O)c(C)c1`, the inhibition was -20.9%.

Regarding `CC12C(=O)N(c3ccc(C(=O)N4CCOCC4)cc3)C(=O)C1C1c3ccccc3C2c2ccccc21` (configuration not stated), the inhibition was -20.5%.

For the compound `Cc1cccc(Cn2c(C)nc3c(N)c(C)c(C)cc32)c1`, the inhibition was -13.6%.

Turning to `CS(=O)(=O)c1nc2ccccc2n1Cc1ccccc1`, the inhibition was 13.9%.

Take `Nc1nc(-c2ccccc2)cc(N2CCCCC2)n1`: the inhibition was 6.2%.

On to `CCOc1cc(Br)c(Br)c(C=Nc2ccc(NC(C)=O)cc2)c1O`, for which the inhibition was 78% (active).

As for `Cc1cc(C)cc(NC(=O)CSc2nc(CSc3ccc(Cl)cc3)cc(=O)[nH]2)c1`, the inhibition was 8.6%.

As for `COc1ccc(-c2csc(N3CCC(c4ccccc4)C3)n2)cc1` (configuration not stated), the inhibition is 26.8%.

In the case of `COc1cc2c3c(c1)C1(C(=O)N3C(C)(C)C=C2C)C(C#N)=C(N)Oc2cc(C)oc(=O)c21` (configuration not stated), the inhibition is -10.4%.

For the compound `O=[N+]([O-])c1cc(/C=N/n2c(-c3cccnc3)n[nH]c2=S)ccc1Cl`, the inhibition is -11.7%.

For `O=C(Cn1cnc2ccccc2c1=O)Nc1cccc(S(=O)(=O)N2CCCCC2)c1`, the inhibition is 3.7%.

With `CC(C)(C)C(=O)NC1=NN(c2c(Cl)cc(Cl)cc2Cl)C(=O)C1`, the inhibition is -19.7%.

For `c1coc(-c2nc(-c3ccncc3)no2)c1`, the inhibition was -24.6%.

`COC(=O)c1sccc1NC(=O)CSc1ccccc1NS(=O)(=O)c1ccccc1Cl`: the inhibition is 5.3%.

For `O=C(COC(=O)c1ccccc1C(=O)c1ccccc1)Nc1ccc(SC(F)F)cc1`, the inhibition was 7.1%.

Turning to `COc1ccc(NC(=O)c2cc(S(=O)(=O)N3CCOCC3)cn2C)c(OC)c1`, the inhibition was -19%.

With `COc1ccccc1C(=O)O/N=C(\N)c1ccccn1`, the inhibition was -10%.

As to `O=C(CCCOc1ccccc1)Nc1nncs1`, the inhibition was 2.6%.

As to `Cc1ccc(S(=O)(=O)NC(=O)Nc2ccccc2)cc1`, the inhibition was -30.4%.

For the compound `CCCCNC(=O)NCc1cnn(C)c1C`, the inhibition was -24.6%.

Regarding `O=C(CSC1=NC(=O)C(Cc2ccccc2)C(=O)N1)NC1CCCCC1` (configuration not stated), the inhibition is -8.3%.

For `Cc1cc(C)c(Nc2cc(S(=O)(=O)O)c(N)c3c2C(=O)c2ccccc2C3=O)c(C)c1`, the inhibition is 69.6% (active).

Take `COc1ccc(/C=C/c2n[nH]c(=O)c(C#N)c2C)cc1`: the inhibition was 84.3% (active).

With `CN1CCN(S(=O)(=O)c2cccc(C(=O)Nc3sc4c(c3-c3nc5ccccc5[nH]3)CCCC4)c2)CC1`, the inhibition is -16%.

As to `COC(=O)C1C2C=CC3(CN(c4cccc(C)c4)C(=O)C13)O2` (configuration not stated), the inhibition is -25.9%.

Turning to `CSC1=N/C(=C\c2ccccc2Cl)C(=O)N1N(C)C`, the inhibition was 0.8%.

For `Cc1cc(/C=C2\SC(=S)N(Cc3ccco3)C2=O)c(C)n1-c1cccnc1`, the inhibition was 8.2%.
